# Data from paper PMC5540273 (PLoS ONE, 2017).
# Experiments:
# Conditions in all cases: concentration: 1 μM, replicates: in singlicate; n = 1
# CDC2L2 = system: CDC2L2
# CDC2L5 = system: T1, CDC2L5
# T1 construct: gene CDK13
# CDK11 = system: T2, CDK11
# T2 construct: gene CDK19
# CDK2 = system: CDK2
# CDK3 = system: CDK3
# CDK4-cyclinD1 = system: CDK4-cyclinD1
# CDK4-cyclinD3 = system: CDK4-cyclinD3
# CDK4 = system: CDK4
# CDK5 = system: CDK5
# CDK7 = system: CDK7
# 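Further: KINOMEscan kinase panel screen.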
SMILES,%Inh (CDC2L2) [%],%Inh (CDC2L5) [%],%Inh (CDK11) [%],%Inh (CDK2) [%],%Inh (CDK3) [%],%Inh (CDK4-cyclinD1) [%],%Inh (CDK4-cyclinD3) [%],%Inh (CDK4) [%],%Inh (CDK5) [%],%Inh (CDK7) [%]
COc1ccc(CNC(=O)NC2CCN(c3ccnc(Nc4ccc(F)cc4)n3)CC2)cc1 [GSK1379788],10,0,3,0,3,0,0,20,0,0
CC(C)c1nc(-c2cccc(NS(=O)(=O)c3c(F)cccc3F)c2F)c(-c2ccnc(Nc3ccc(N4CCOCC4)nc3)n2)s1 [GSK2008607],47,84,6,99.4,99.5,65,93.6,96.3,99.1,93.1
Cc1ccc(C)c(NC(=O)NC2CCN(c3ccnc(Nc4ccc(F)cc4)n3)C2)c1 (stereo not drawn) [GSK1379720],0,0,57,0,10,37,0,35,0,0
COC(=O)Nc1nc2cc(Oc3ccc(NC(=O)Nc4cc(C(F)(F)F)ccc4F)cn3)ccc2[nH]1.Cl.Cl [GW681170],18,69,98.1,16,7,7,0,50,0,94.1
O=C(Nc1cccc(-c2nn3ccccc3c2-c2ccnc(Nc3cccc(F)c3)n2)c1)c1c(F)ccc(F)c1Cl [GSK357952],0,0,0,0,1,0,0,53,0,0
Cl.NC(=O)c1cccc(Nc2nccc(Nc3ccc(Oc4c(Cl)cccc4Cl)c(Cl)c3)n2)c1 [GW659009],2,0,88,0,0,0,0,1,0,0
COc1cccc(C2=C(Nc3ccc(Cl)c(C(=O)O)c3)C(=O)NC2=O)c1 [SB-390769],0,0,100,9,25,7,100,0,0,0
Cl.c1ccc(-c2ccc3c(Nc4ccc5[nH]ncc5c4)ccnc3c2)nc1 [GW440137],16,0,3,0,0,0,29,0,0,8
Cc1occc1-c1ncc(OC[C@@H](N)Cc2c[nH]c3ccccc23)cc1-c1ccc2[nH]nc(C)c2c1.O=C(O)C(F)(F)F [GSK682037],6,0,35,0,2,0,0,0,0,30
